The results in this text go back to the supplement of paper PMC3334620.

Over roughly 33,000 sequences, “E-score (-0.5 to 0.5)” has its median near -0.011; the highest 2% begin near 0.28. What follows is part of a selection rich in the highest values, with near analogues and random picks from the rest.

This assay deals with T1, Gcr1 (UniProt P07261).
T1 sequence: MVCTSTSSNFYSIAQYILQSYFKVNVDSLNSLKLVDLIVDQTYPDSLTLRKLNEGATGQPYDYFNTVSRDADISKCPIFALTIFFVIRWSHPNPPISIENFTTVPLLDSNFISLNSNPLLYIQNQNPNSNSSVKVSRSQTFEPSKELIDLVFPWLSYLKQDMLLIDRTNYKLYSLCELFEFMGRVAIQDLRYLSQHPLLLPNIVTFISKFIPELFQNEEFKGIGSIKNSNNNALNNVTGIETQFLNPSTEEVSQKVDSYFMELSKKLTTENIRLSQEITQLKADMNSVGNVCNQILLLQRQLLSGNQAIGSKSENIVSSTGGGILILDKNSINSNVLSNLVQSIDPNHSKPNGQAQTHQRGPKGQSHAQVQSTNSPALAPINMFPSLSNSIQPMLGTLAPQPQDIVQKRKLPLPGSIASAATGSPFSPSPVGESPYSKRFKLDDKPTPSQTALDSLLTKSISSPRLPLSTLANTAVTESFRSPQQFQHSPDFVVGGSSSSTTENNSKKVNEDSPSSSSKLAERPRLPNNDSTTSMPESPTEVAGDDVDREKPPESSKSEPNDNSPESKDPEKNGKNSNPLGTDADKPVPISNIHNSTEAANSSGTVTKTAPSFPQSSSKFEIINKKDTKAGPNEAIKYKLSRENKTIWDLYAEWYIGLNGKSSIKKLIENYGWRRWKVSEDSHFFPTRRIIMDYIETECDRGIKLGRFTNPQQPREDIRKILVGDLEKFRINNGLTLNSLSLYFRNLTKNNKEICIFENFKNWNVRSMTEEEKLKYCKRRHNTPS
Briefly: PBM E-score (8-mer binding enrichment) (E-score (-0.5 to 0.5)); higher = stronger / more preferred TF binding. The settings on record: protein concentration: 100 nM; construct: GST-full length. Here is the method: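 Universal 'all 10-mer' protein binding microarrays (Agilent AMADID 015681) probed with GST-tagged S. cerevisiae TFs (full-length or DBD) made by in vitro transcription/translation (PURExpress), about 100-200 nM. Bound TF was detected with fluorescent anti-GST. Each ungapped 8-mer (which stands for itself and its reverse complement) is scored by the PBM enrichment score (E-score), a modified Wilcoxon-Mann-Whitney statistic from -0.5 to +0.5, computed with the Universal PBM Analysis Suite. Scale: above 0.35 generally sequence-specific binding.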
Regarding AAGGCGCC, the “PBM E-score” value is 0.258.

For the sequence TACAGGAA, the “PBM E-score” value amounted to 0.394. Consider ACTGCTAT, for which the “PBM E-score” value was determined as -0.225. The figure for CTTTACTC is -0.104. The figure for CAGCTGCG is 0.061.

AATACAGT: the “PBM E-score” value is -0.0143. Regarding TATGAAGA, the “PBM E-score” value was 0.0942. The figure for AAGCAGCA is -0.176; for CATTTTAA it is 0.252. Take AAAAGTAT: the “PBM E-score” value is -0.0691. The figure for TCAAAACA is 0.0365; for CCCAGAAA it is 0.283; for CAACCCAG it is 0.00319. For the sequence AATCGGGC, the “PBM E-score” value is 0.114. Turning to AGGGCTTA, the “PBM E-score” value was -0.262. Consider GAAAACCA, for which the “PBM E-score” value was 0.084. With CGGAAGAA, the “PBM E-score” value is -0.0973. With ACACTCGT, the “PBM E-score” value is -0.152. Consider CCTCAGAC, for which the “PBM E-score” value stood at -0.19. Regarding CTTCCTAA, the “PBM E-score” value worked out at 0.294. Take AGGATTCG: the “PBM E-score” value was 0.126. Take CTTACCCC: the “PBM E-score” value was -0.052. Turning to ACTGCACA, the “PBM E-score” value stood at -0.211. With TACCTGAA, the “PBM E-score” value was determined as 0.0937. To AGATCGAT belongs -0.137; to CTATCCCA, -0.0348; to CACAAGGC, -0.161.

As to TACCTCTA, the “PBM E-score” value was 0.238. AAGGTGCC: the “PBM E-score” value is 0.144. On to AGTCAGCG, for which the “PBM E-score” value was 0.0668. Take AAGCTTCG: the “PBM E-score” value is 0.129. As for AATAGTGA, the “PBM E-score” value was 0.0209. Take GTCCACTA: the “PBM E-score” value was 0.334. Regarding AGATGCCC, the “PBM E-score” value worked out at 0.108. Turning to CGGGCATA, the “PBM E-score” value was found to be -0.232. With AGACGGAG, the “PBM E-score” value was -0.0738. As to AGTAGCAA, the “PBM E-score” value was 0.111. Take ACCAACCT: the “PBM E-score” value was -0.0617. Turning to AATTAGGA, the “PBM E-score” value is 0.315. With CGACATTC, the “PBM E-score” value is -0.0306.

On to CCGGATGC, for which the “PBM E-score” value amounted to 0.4. As to CGCGGGGA, the “PBM E-score” value was determined as 0.0382. Consider CGGGAGCC, for which the “PBM E-score” value amounted to 0.337. Take GGAGCCAA: the “PBM E-score” value was determined as 0.33. Regarding AGTTGGCG, the “PBM E-score” value is 0.0665. With CGGGCAGC, the “PBM E-score” value was 0.309. As to ACAGGATC, the “PBM E-score” value is 0.197.

On to AACCAACA, for which the “PBM E-score” value was 0.0425. The figure for CGCAGCTA is 0.34; for GGGTTCAA it is -0.101. Take AGCTAGGA: the “PBM E-score” value is 0.0251. Consider CTCCCCGC, for which the “PBM E-score” value was 0.196.

Regarding TATGCTAA, the “PBM E-score” value was -0.0329. For the sequence CCTGTATA, the “PBM E-score” value amounted to 0.2. As for ATCCTGAC, the “PBM E-score” value amounted to 0.163. Take AGAATTCC: the “PBM E-score” value came out at 0.164. Take AGGCTGCA: the “PBM E-score” value amounted to -0.0233. The figure for ATCGTGGA is 0.148; for CTGCACAG it is -0.0453; for CTGGGGTA it is -0.0593. In the case of ACTTCTCG, the “PBM E-score” value was -0.0046. As for CTTATAAA, the “PBM E-score” value was 0.291. On to AGGCGCAT, for which the “PBM E-score” value was 0.0287. As to CGGTGCCA, the “PBM E-score” value was 0.00263. As for AAGCTTCA, the “PBM E-score” value is -0.0647. CACGCTGC: the “PBM E-score” value is 0.236.

As to CTAGCTTA, the “PBM E-score” value turned out to be -0.172. Consider ACCGGGCT, for which the “PBM E-score” value was 0.113. On to TGGGCAAA, for which the “PBM E-score” value turned out to be -0.213. For the sequence AATTCCAT, the “PBM E-score” value is 0.191. To AGGCGCCC belongs 0.384; to CCCTACTA, 0.0892. As to TAATCCAA, the “PBM E-score” value is 0.134. As to AGCAGCAG, the “PBM E-score” value is -0.0192.

As for ACAGGACG, the “PBM E-score” value worked out at 0.26. Consider AGCACCCG, for which the “PBM E-score” value was found to be 0.282.

As to AAAAGTAG, the “PBM E-score” value was found to be 0.295. Regarding AGTTGCCA, the “PBM E-score” value was 0.134.

Consider CCCTGCCA, for which the “PBM E-score” value came out at 0.0623.

Consider GGTAAAAC, for which the “PBM E-score” value came out at -0.056. For CTGGTTCA, the “PBM E-score” value was -0.192. The figure for ACTTCATG is 0.0318; for GAAGCACA it is 0.117. In the case of TCACTAAA, the “PBM E-score” value turned out to be 0.134. With ACTGGAAA, the “PBM E-score” value is 0.0867. The figure for ATACGAAT is 0.113.
